# The list is not random: actives were taken first. Their share in the collection is about 1.8%.
# PrPC surface inh: inhibitors of human cell surface prion protein PrPC | 370,000 tested, 0.43% active | inhibition, % at 13.8 µM | P04156 | TR-FRET read-out | AID 720596; in the data active = inhibition above about 24%; also: 0% = median of the test wells and 100% = reference compound wells
# Sa ugtP lethal: compounds lethal to S. aureus RN4220 ugtP deletion mutant | AID 1259309 | growth inhibition, % (test concentration not listed) | OD600 growth, 16 h | 330,000 tested, 0.54% active; in the data active = growth inhibition above about 68%;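 also: plate controls were untreated wells for no effect and antibiotic for full effect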
# RN4220 kill: kills Staphylococcus aureus RN4220; S. aureus RN4220 growth, OD600, 16 h; inhibition, % (no concentration beside the values); 330,000 tested, 0.33% active; AID 1259311; in the data active = inhibition above about 85%;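 also: plate controls were untreated cells for no effect and reference antibiotic for full effect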
# VHR inh abs: inhibitors of human VHR1 phosphatase (DUSP3) | recombinant VHR phosphatase, pNPP absorbance | inhibition, % at 13.3 µM | 290,000 tested, 0.52% active; in the data active = inhibition above about 50%
# Target sequence (P51452 whole entry, looked up): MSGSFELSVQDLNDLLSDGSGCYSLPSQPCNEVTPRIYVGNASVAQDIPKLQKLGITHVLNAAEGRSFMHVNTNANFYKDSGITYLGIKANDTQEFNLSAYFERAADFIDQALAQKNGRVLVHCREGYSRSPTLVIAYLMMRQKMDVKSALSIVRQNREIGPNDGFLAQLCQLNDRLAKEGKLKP
# PfHsp40 rescue: restores yeast growth despite PfHsp40 toxicity | AID 504582 | 340,000 tested, 0.68% active | S. cerevisiae expressing PfHsp40, growth rescue, ATP luminescence | growth rescue, % at 12.5 µM; in the data active = growth rescue above about 28%, passing the limit was not always enough;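 also: yeast W303a lacking pdr1 and pdr3 grown in galactose medium; growth measured after three days at 30 °C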
# Numbers without * were called inactive; nt = no result shown.
SMILES,PrPC surface inh,Sa ugtP lethal,RN4220 kill,VHR inh abs,PfHsp40 rescue
COc1cccc(C2=NOC(C(=O)N3CCc4ccccc4C3)C2)c1 (centres undefined),5.7,4.3,2.0,55.2*,-1.0
Cc1ccc(C)c(-c2cc(C(=O)NNC(=S)NCC(C)C)c3ccccc3n2)c1,5.4,19.5,16.7,22.5,82.4*
CCc1ccc(C(C)NC(=O)c2cc(C)oc2C)cc1 (centres undefined),1.3,-8.7,-1.1,-4.0,47.3*
O=[N+]([O-])c1ccn(-c2nc(-c3cccs3)cc(C(F)(F)F)n2)n1,-8.7,-0.5,0.6,54.1*,-1.1
CCc1ccc(C=NNC(=O)c2nnn(-c3nonc3N)c2CN2CCc3ccccc32)cc1,nt,-0.5,4.6,nt,nt
CN(C)C=NC(=S)Nc1ccccc1Cl,nt,-0.2,3.4,nt,nt
CCS(=O)(=O)c1ccc(N=Nc2ccc(O)c3ncccc23)c(OC)c1,-9.3,-14.8,2.4,-5.2,214.5*
O=c1[nH]c2ccc(S(=O)(=O)N3CCN(c4ccccc4F)CC3)cc2s1,-6.3,100.6*,-12.2,1.2,8.9
O=C(CCCC(=O)Nc1ccccc1Br)NN=Cc1c(F)cccc1Cl,nt,-3.6,2.5,nt,nt
COc1ccc(C2=Nc3nc(-c4ccccc4)cn3C(c3ccc(OC)cc3)C2)cc1 (centres undefined),-8.1,85.2*,-7.7,13.3,1.5
CCC1=C(OC(=O)N(CC)CC)N2C(=O)OC(=NCCc3c[nH]c4ccccc34)[C@]2(Cc2ccccc2)C2C1=CCC1C(=O)NC(=O)C12 (some centres undefined),nt,3.1,1.8,nt,nt
CCCc1cc(=O)oc2c(C)c(OCC(=O)NC3CC(C)(C)NC(C)(C)C3)ccc12,-3.7,6.6,4.4,50.2*,-0.8
Cc1ccc2c3c(cccc13)-c1ccccc1C2=O,-9.3,46.7,2.3,20.8,2.2
O=C1CS(=O)(=O)N(Cc2cccc(F)c2)c2ccc(Br)cc21,-1.9,-14.2,33.9,nt,1.0
Cc1cc(C)c(C(=O)CN2C(=O)NC3(CCCCCC3)C2=O)cc1C,5.8,-3.3,6.1,29.4,51.7*
C[C@@]12NC(Cc3ccccc31)c1ccccc12,nt,4.0,8.9,nt,nt
CCOC(=O)c1c(S(=O)(=O)Nc2ccc(C)c(F)c2)c(C)n(C)c1C,-5.9,-0.1,-1.0,35.2,0.3
CCOC1OC(C(=O)N2CCOCC2)=CC(C(C)(C)C)C1CCCO (centres undefined),nt,1.0,8.0,nt,nt
Cc1c(C(=O)N(Cc2ccccc2)C(C)C)cnn1-c1ccccc1,5.0,2.7,2.4,23.3,0.7
COC(=O)COc1ccc(-c2ccccc2)cc1C=O,8.3,12.8,7.1,16.3,64.3*
S=c1[nH]nc(-c2cc(-c3ccccc3)n[nH]2)n1N=Cc1cccs1,nt,-5.8,8.1,nt,nt
CC(C)CC(COc1ccccc1)N1CCN(C)CCC1=O (centres undefined),nt,3.6,4.5,nt,nt
O=C(NNC(=O)c1cc2ccccc2cc1O)Nc1ccc(Br)cc1,-0.9,3.2,-1.1,22.9,35.8*
O=C(Nc1ccc(Cl)c(Cl)c1)C1CC(=O)N(c2ccc(Br)cc2)C1 (centres undefined),1.3,7.3,32.3,13.3,31.2*
COc1ccc(Br)cc1C(=O)NCc1cccnc1,-0.1,-0.5,4.6,-4.0,34.5*
SMILES,PrPC surface inh,Sa ugtP lethal,RN4220 kill,VHR inh abs,PfHsp40 rescue
Cc1ccc(S(=O)(=O)N2CCc3ccccc3C2)cc1,5.2,6.0,5.7,52.0*,0.3
CCCCc1ccc(-c2ccc(Br)cc2)nc1,-0.7,87.7*,17.9,4.4,-0.1
CCC[C@@H](CN1CCC[C@H]1CN1C(N)=NC[C@H]1C(C)C)N1C[C@@H](Cc2ccccc2)N(CCCC2CCCC2)C1=N,-3.4,100.7*,100.5*,nt,3.3
Cc1ccc(/C=N/c2sc3c(c2C#N)CCC3)s1,3.4,nt,nt,-7.3,43.0*
CCCOc1cccc(C2C(C(=O)c3cc4ccccc4o3)=C(O)C(=O)N2c2cc(C)on2)c1 (centres undefined),10.3,99.8*,100.4*,9.7,-1.0
C=CCn1c(=NC(=O)c2cccs2)sc2cccc(OC)c21,-3.8,23.8,-7.9,6.2,-0.9
CC(C)(C)c1ccc(C(=O)Nc2c3c(nn2C(C)(C)C)CS(=O)(=O)C3)cc1,6.4,9.6,-1.6,27.9,-2.5
Oc1ccccc1Cl,-2.1,6.4,1.4,nt,2.0
Clc1ccc2nc(-c3ccco3)c(Cc3ccsc3)n2c1,-2.9,nt,nt,nt,nt
COc1cc(C=NNC(=O)c2ccncc2)ccc1OC(=O)c1cccc(F)c1,nt,2.7,1.2,nt,nt
Cc1ccccc1-n1c(SCC(N)=O)nc2sc(-c3ccccc3)cc2c1=O,6.7,-1.3,-15.8,30.3,0.4

# Bioassay records from PubChem.
